Laboratory results as given in the supplement of paper PMC11417369.
± gives the standard deviation of the averaged measurements. Whole data set: some 25,000 sequences, median “ln(normalized median fluorescence intensity)” near 8.6, cut for the highest 2% near 10. Many of the other results were omitted from the sample, so the highest values are more common in it than they were.

System: PfAP2-EXP AP2 domain (GST-tagged)
Assay: gcPBM binding intensity (ln(normalized median fluorescence intensity)); higher = stronger DNA binding
Outline: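 The binding buffer was 1× PBS containing 1% milk, 0.2 mg/ml BSA, 0.5% salmon testes DNA and 0.03% Triton X-100. In it, GST-tagged P. falciparum DNA-binding domains expressed in E. coli were applied for 1 h to an Agilent 4 × 180k array of primer-extended double-stranded 36-bp intergenic genomic probes plus negative controls. Binding intensity, read with Alexa488 anti-GST antibody and a 488 nm scan, is the highest Masliner-normalised natural-log median intensity across replicate spots of either probe orientation.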

| Sequence | gcPBM binding intensity (ln) |
| --- | --- |
| AAAAAACAAAAACACACACACACATATATATATATA [CACACA_site3654] | 9.94 ± 0.36 |
| AAACCTTTAGAAAATCGTACAAAACATAACCACCTA [XGTACX_site1098] | 8.81 ± 0.61 |
| TATATTTTTTAAACCACACACAATATAGAGTATAAT [CACACA_site4510] | 8.66 ± 0.47 |
| AACATTATAAGACACACACACACATATATAAATATA [CACACA_site6622] | 8.65 ± 0.58 |
| TAATAAATAGGACACACACACATATATATATATTAT [CACACA_site4891] | 8.87 ± 0.52 |
| GTGTACAGACACAAAATATATACATATATATATATA [CACACA_negctrl_site1796] | 9.87 ± 0.54 |
| TATATATTATATATATGTACTTATTTATTAATTTAT [XGTACX_site5253] | 8.29 ± 0.25 |
| TATAAATAAAAACACACACACATATATATATATATA [CACACA_site2319] | 10.1 ± 0.32 |
| TATATTTATAGGTACACACACACATATAAATAAATA [CACACA_site6345] | 8.65 ± 0.37 |
| AATCGATAACAATGTAGTACCAGAAAAATAAATATT [XGTACX_site8501] | 8.99 ± 0.3 |
| TTTATTATCTTATTCACACACATATATAAATATGTA [CACACA_site7369] | 8.58 ± 0.4 |
| ATATATTATATAATATGTACATAATAAAATTTAAAT [XGTACX_site1900] | 8.72 ± 0.27 |
| GAATAAAGGAGAGGCACACATATATATATATATATA [CACACA_site2452] | 10.2 ± 0.25 |
| TATTCCCCCAAACACACACACACACCCACATACCAC [CACACA_site2304] | 9.33 ± 0.23 |
| ATTGCGTGATAATAATGTACAAAAAGTAATTTATAT [XGTACX_site8339] | 8.48 ± 0.45 |
| GGCATACACGAACACACACACACACGCACATATATA [CACACA_site6426] | 8.96 ± 0.52 |
| TATAATATATATTTGTGTCCACAACATTTTTAATAT [XGTACX_site2089] | 8.56 ± 0.28 |
| TATTTTGTATTCATTTGTCACATATAATAGATAGGA [TGCATGCA_negctrl_site9] | 8.69 ± 0.32 |
| AAAAAAAAAAAAAAATGTACATATAAATAAATATAT [XGTACX_site7248] | 8.51 ± 0.42 |
| AAAATATATAAACGCACATATATTTATGTATATATA [CACACA_negctrl_site163] | 8.64 ± 0.49 |
| ATTTTTAATCATTTACAACCTAGTGATTATACAAAT [CACACA_negctrl_site1089] | 8.51 ± 0.35 |
| TATACAGACAGACACACACACATATATATATATATA [CACACA_site1734] | 10.1 ± 0.42 |
| TAAATATATATAACATGTACATAAAATATATATATA [XGTACX_site4431] | 9.53 ± 0.13 |
| ATATTTTATACTTGCACACAAAATATATTAAAATGG [CACACA_site5139] | 8.47 ± 0.4 |
| TTAAAAAAAAAAAAAAGTACATAAGTATATATAATA [XGTACX_site4295] | 8.43 ± 0.45 |
